KCNQ2 pot – potentiators of rat KCNQ2 potassium channel; B-score at 10 µM; CHO-K1 KCNQ2, FluxOR thallium flux fluorescence; active compounds read high; O88943; 310,000 tested, 0.54% active;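 active means fluorescence ratio B-score at least 3 SD of library B-scores, with initial fluorescence B-score within 3 of them, cut at about 5.3 in these data; same plate scores as AID 2156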;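 further: B-score of peak minus minimum over baseline fluorescence ratio after K+ and Tl+ stimulus; positive B-score means potentiation of KCNQ2 with more thallium influx and brighter signal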
Target sequence (O88943 whole entry, looked up): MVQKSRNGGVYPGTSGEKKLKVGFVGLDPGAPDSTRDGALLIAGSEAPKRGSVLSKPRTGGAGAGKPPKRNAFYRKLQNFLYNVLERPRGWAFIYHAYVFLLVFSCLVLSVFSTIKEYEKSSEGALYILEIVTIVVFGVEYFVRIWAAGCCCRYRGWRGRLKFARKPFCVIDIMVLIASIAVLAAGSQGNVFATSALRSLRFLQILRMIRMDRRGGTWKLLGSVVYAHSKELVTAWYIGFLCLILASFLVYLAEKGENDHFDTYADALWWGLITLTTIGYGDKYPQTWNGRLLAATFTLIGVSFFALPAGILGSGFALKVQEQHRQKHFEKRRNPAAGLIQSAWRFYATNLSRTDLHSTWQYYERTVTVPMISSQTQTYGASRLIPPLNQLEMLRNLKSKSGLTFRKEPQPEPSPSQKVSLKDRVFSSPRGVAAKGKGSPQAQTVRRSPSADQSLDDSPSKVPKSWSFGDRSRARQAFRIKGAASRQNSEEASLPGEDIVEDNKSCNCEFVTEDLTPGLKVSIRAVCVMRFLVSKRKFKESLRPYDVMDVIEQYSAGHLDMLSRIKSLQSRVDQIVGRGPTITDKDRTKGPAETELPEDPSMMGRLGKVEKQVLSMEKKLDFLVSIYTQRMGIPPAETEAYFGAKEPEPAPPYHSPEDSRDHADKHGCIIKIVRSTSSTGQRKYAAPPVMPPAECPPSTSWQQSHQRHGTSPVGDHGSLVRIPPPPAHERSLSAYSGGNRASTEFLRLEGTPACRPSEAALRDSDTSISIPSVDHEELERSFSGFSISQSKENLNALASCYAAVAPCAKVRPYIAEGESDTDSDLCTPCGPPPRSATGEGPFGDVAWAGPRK
KCNQ2 inh – inhibitors of rat KCNQ2 potassium channel | O88943 | CHO-K1 KCNQ2, FluxOR thallium flux, 20 min; active compounds read low | B-score at 10 µM | 310,000 tested, 1.1% active;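 active means fluorescence ratio B-score at most minus 3 library SDs, with starting brightness B-score within 2 library SDs, cut at about -5.5 in these data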
* marks the source's active call; other numbers are inactive results; i = inactive; / = no result given. In the library only some 1.6% were active in any assay of this set; here they are far more common.

SMILES	KCNQ2 pot	KCNQ2 inh
CCCNCc1cc(Br)ccc1OCC(=O)NCCc1ccccc1	0.72	i
Cc1cccc(-c2nc(NCCCN3CCOCC3)c3ccccc3n2)c1	-5.92	-5.92*
C/C=C/c1ccc(OCC(O)CNCC(c2ccc(OC)cc2)N(C)C)c(OC)c1 (centres undefined)	/	i
CCOC(=O)c1c(-n2c(C)cc(C=O)c2C)sc2c1CCCC2	-6.12	-6.12*
CCOc1ccccc1NC(=O)C(OC(=O)c1ccc(O)cc1)c1ccccc1 (centres undefined)	/	i
CC(C)(C)NC(=O)C(=O)NNC(=O)c1ccc(C(C)(C)C)cc1	12.2*	i
Cc1ccc2oc(C(=O)N(C)Cc3ccc(C)o3)c(C)c2c1	-7.94	-7.94*
CN(NS(C)(=O)=O)c1c(C#N)c(C(F)(F)F)nn1C	1.85	i
CC1(C)CC(n2c(NCCO)nc3c(c2=O)C2(CCCC2)Cc2ccccc2-3)CCO1 (centres undefined)	/	i
CC(=O)Nc1ccc2nc(CN3CCC(CO)(CCc4ccccc4)CC3)ccc2c1	/	i
CCN1CCN(C(=O)/C=C/c2ccc(C)o2)CC1	/	i
Cc1ccc(C)c(NC(=O)Cc2nc(CNCC(C)C)cs2)c1	/	i
CCCCN(C(=O)c1cccs1)C1CCS(=O)(=O)C1 (centres undefined)	/	i
Cc1ccccc1C(=O)N(C)Cc1ccccc1	/	i
CCOC(=O)CC1(NC(=O)C2CCC(=O)N(CCc3ccccc3)C2)CCCCC1 (centres undefined)	-6.35	-6.35*
O=c1c2ccccc2nc(-c2ccccc2)n1O	0.66	i
COc1ccc(CN(C(=O)CSc2nnc(-c3ccccc3C)o2)c2ccc(F)cc2)cc1	-6.42	-6.42*
CCC1CCCCN1C(=S)NC(=O)c1cccs1 (centres undefined)	4.63	i
CCc1ccc(-c2nc(CN3CCC(C(=O)NCCN(CC)c4ccccc4)CC3)c(C)o2)cc1	-6.52	-6.52*
O=C(CCCn1c(=O)[nH]c2ccc(Br)cc2c1=O)NCc1ccc(Cl)cc1	0.01	i
Cc1ccc(S(=O)(=O)N2CCCC2C(=O)Nc2nc3ccccc3s2)cc1 (centres undefined)	/	i
CCCCCNC(=O)c1ccc2c(=O)[nH]c3c(C(=O)NCC4CCCO4)sc(=S)n3c2c1 (centres undefined)	-5.67	-5.67*
COc1ccc2nc(-n3c(C)ccc3C)sc2c1	0.47	i
CCN(CC)C(=O)COc1c(-c2ccco2)oc2ccccc2c1=O	0.61	i
CC(SC1=Nc2ccccc2C2CC=NN12)C(=O)NC1(C#N)CCCCC1 (centres undefined)	-8.73	-8.73*
SMILES	KCNQ2 pot	KCNQ2 inh
O=C(Cc1ccc(Cl)c(Cl)c1)N1CCOCC1	/	i
Cc1c(Br)c(C(F)(F)F)nn1CC(=O)N(C)C1CCCCC1	/	i
COc1ccc2[nH]c3c(c2c1)CCN1C(=O)N([C@@H](C)C(=O)NCc2ccc(F)cc2)C(=O)[C@]31C	/	i
CC(=O)N1c2ccc(S(=O)(=O)N3CCC(C(=O)Nc4cccc(F)c4)CC3)cc2CC1C (centres undefined)	/	i
Cc1ccc(-n2cc(CNCCCn3cccn3)c(-c3cccc(C)c3)n2)cc1	/	i
COCC(=O)N1CCCC(C(=O)c2ccc(-c3ccccc3)c(F)c2)C1 (centres undefined)	/	i
O/N=C/c1ccc2ccccc2n1	/	i
CCc1ccc2c(c1)c(N=NC1=NC(=O)CS1)c(O)n2C	5.85*	i
CC1CCCC(C)N1/N=C/c1cc(Br)cc(Br)c1O (centres undefined)	/	i
COc1ccc(C(=S)N2CCOCC2)cc1OS(=O)(=O)c1ccccc1[N+](=O)[O-]	-6.72	-6.72*
CC(NC(=O)c1cc2c(s1)CS(=O)(=O)C2)c1ccccc1 (centres undefined)	/	i
O=C(Cn1c(=O)n(Cc2ccc3c(c2)OCO3)c(=O)c2ccccc21)N1CCCc2ccccc21	/	i
O=C(Cc1ccc(Cl)cc1)NCCCNC(=O)c1cccnc1	/	i
CCCCC(CC)CNC(=O)c1ccc2c(c1)OCO2 (centres undefined)	-7.03	-7.03*
COc1ccccc1CC(=O)Nc1ccon1	0.39	i
Cc1c(C=O)c2cc(OCc3ccccc3)ccc2n1C	0.75	i
COc1ccccc1CN1C(=O)CN(C2CCCCCC2)C(=O)C1c1ccc(F)cc1 (centres undefined)	-6.14	-6.14*
Cc1nc2ccc(NC(=O)c3cccc(S(=O)(=O)N(C)c4ccccc4)c3)cc2s1	/	i
COC(=O)C1C(O)=C(C=NCc2ccccc2)C(=O)CC1(C)C (centres undefined)	/	i
CCCN(CCC)C(=O)Cn1c(=O)c2ccccc2n2c(=S)sc(-c3ccccc3C)c12	-6.78	-6.78*
Cc1nc(N2CCN(C(=O)c3cnccn3)CC2)c2c3c(sc2n1)CC(C(C)(C)C)CC3 (centres undefined)	0.46	i
O=C(NCCc1ccccc1)c1ccc(-c2ccc(F)cc2)o1	-5.84	-5.84*
COc1cc2c(cc1NC(=O)/C=C/c1ccc([N+](=O)[O-])cc1)oc1ccccc12	5.61*	i
O=C(CCN1CCC(c2ccccc2)C1)c1ccc2c(c1)OCCO2 (centres undefined)	-6.16	-6.16*
Cc1ccc(C(=O)NCCOC23CC4CC(CC(C4)C2)C3)cc1	-6.03	-6.03*
SMILES	KCNQ2 pot	KCNQ2 inh
COc1ccc(CCN(C)C(=O)C2CCN(C(=O)Nc3ccccc3)CC2)cc1OC	0.58	i
O=C1CC(c2ccccc2)C(C(=O)Nc2ccccc2F)N1 (centres undefined)	/	i
Cc1cc(/C=N/n2cnnc2)c(C)n1-c1ccc(OCc2ccc(F)cc2)cc1	-6.18	-6.18*
O=C(NCc1ccccc1Cl)c1ccccc1CCc1ccccc1	-5.56	-5.56*
Cn1c(=O)c(C(=O)NCCc2ccccc2)c(O)c2ccccc21	/	i
O=C(Nc1ccccc1N1CCCC1)c1ccccc1Cl	-6.08	-6.08*
COc1ccc(C(c2nnnn2Cc2ccccc2)N2CCN(c3nc4ccccc4s3)CC2)cc1OC (centres undefined)	/	i
CCOC(=O)C1(Cc2ccccc2)CCCN(Cc2cccc(C(C)=O)c2)C1 (centres undefined)	-6.02	-6.02*
COc1cccc(NC(=O)C2CCCCC2)c1	4.46	i
O=C(OCC(=O)N1CCOCC1)c1cccc(F)c1	0.06	i
CN1C(=O)C(CC(=O)O)S/C1=N\N=C\c1ccc(O)cc1O (centres undefined)	1.02	i
Cc1cccc(NC(=O)/C(C#N)=C\c2cccnc2)c1	-6.55	-6.55*
COc1ccc(-n2nc(C(=O)NCC(=O)Nc3ccc(F)cc3)c3ccccc3c2=O)cc1	/	i
CCOC(=O)c1sc(NN=C(C(=O)OC)C(=O)OC)c(C(=O)OCC)c1C	5.69*	i
